# Test results published in PubChem BioAssay (Tox21).
# Values without a mark were called inactive. Results filed as inconclusive are left out. A call without a number means that no potency is given here. The source made the active and inactive calls. Unless noted, calls follow the shape of the dose curve; as a rule, active = well fitted curve in the direction sought with a large enough effect in the repeat runs; inconclusive = weak or mixed curves; inactive = no such curve, though single readings can be large; an effect the other way counts as inactive or inconclusive.
# How the values were obtained:
# [1] = molecular target: Thyrotropin receptor (Homo sapiens) (UniProt P16473); assay: qHTS assay to identify small molecule agonists of the thyroid stimulating hormone receptor (TSHR) signaling pathway (AID 1224843; calls by dose curve; also: nearly all actives have a fitted effect of over 45% in size)
# How it was run: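 HEK293/TSHR, 800 cells/well; cpd 30 min RT; add cAMP-d2 + anti-cAMP-cryptate, 1 h RT; fluorescence read on plate reader. 15-pt titration, n=3.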
# [2] = qHTS assay to identify small molecule agonists of the hypoxia (HIF-1) signaling pathway - cell viability counter screen (AID 1224844; calls by dose curve; also: nearly all actives have a fitted effect of over 50% in size; also: potency is read from the fitted curve at half-maximal effect)
# How it was run: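 Same wells as the HIF-1 reporter screen; ME-180 cells carrying HRE-bla, 17 hr treatment at 37C; CellTiter-Glo luminescence read after 30 min at room temperature.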
# [3] = qHTS assay to identify small molecule agonists of the hypoxia (HIF-1) signaling pathway (AID 1224846; active = well fitted activation curve with a large enough effect in the signal ratio in the repeat runs, not every such curve was filed as active; the % refers to the signal ratio)
# How it was run: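 In ME-180 cells bearing an HRE-bla construct, 17 h treatment with DMSO-dissolved compounds at 37C was followed by CCF4-AM loading to quantify reporter induction.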
# [4] = qHTS assay to identify small molecule agonists of H2AX - cell viability counter screen (AID 1224847; calls by dose curve; also: top concentration of the series differs between compounds; nearly all actives have a fitted effect of over 30% in size)
# How it was run: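 Compounds tested at 15 concentrations were incubated 3 hr at 37C with wild-type CHO-K1 cells; cellular ATP-based luminescence (CellTiter-Glo) indicated viability.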
# [5] = qHTS assay to identify small molecule antagonists of the estrogen related receptor (ERR) signaling pathway from Tox21 library (AID 1224848); also: nearly all actives have a fitted effect of over 50% in size; also: potency is read from the fitted curve at half-maximal effect
# How it was run: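 Compounds dissolved in DMSO are pin-transferred onto ERR reporter cells (2,000 per well) that have settled for 6 h at 37 C. Plates then incubate 18 h at 37 C before ONE-Glo luciferase reagent and a luminescence read 30 min later.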
# [6] = qHTS assay to identify small molecule agonists of the estrogen related receptor (ERR) signaling pathway from Tox21 library (AID 1224849; calls by dose curve; also: nearly all actives have a fitted effect of over 15% in size); conditions: ERR reporter cell line, ONE-Glo luciferase, 18 h; at 92.4 µM (top of the series) unless noted
# How it was run: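 Reporter cells (ERR, NTP source) treated with Tox21 10K compounds 18 h, 37 C. Readout: ONE-Glo luminescence, 30 min RT.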
# [7] = qHTS RealTime-Glo MT Cell Viability Assay in HepG2 cells - 24 hour (AID 1224867); also: nearly all actives have a fitted effect of over 50% in size
# How it was run: (§1)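 Cells + NanoLuc/prosubstrate dispensed (600 cells/well) → 5 h at 37 C/5% CO2 → compounds in DMSO transferred → 40 h incubation at 37 C, luminescence read at 0, 8, 16, 24, 32, 40 h.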
# [8] = qHTS RealTime-Glo MT Cell Viability Assay in HEK293 cells - 32 hour (AID 1224868); also: nearly all actives have a fitted effect of over 50% in size; also: potency is read from the fitted curve at half-maximal effect
# How it was run: (§2)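 Tox21 10K qHTS, HEK293, 600 cells/well, RealTime-Glo reagent co-dispensed with cells; 5 h preincubation, compound by pintool, 37 C, luminescence at 0–40 h.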
# [9] = A CellTox Green Cytotoxicity Assay to monitor cytotoxicity in HEK293 cells - 0 hour (AID 1224869); also: nearly all actives have a fitted effect of over 50% in size
# How it was run: (§3)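 Homogeneous no-lysis format: HEK293 cell suspension mixed with CellTox Green reagent, seeded, incubated 5 h at 37 C/5% CO2, then dosed by pintool with compound in DMSO.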
# [10] = qHTS RealTime-Glo MT Cell Viability Assay in HepG2 cells - 40 hour (AID 1224870); also: nearly all actives have a fitted effect of over 50% in size
# How it was run: (§4)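 HepG2 cells (600/well) mixed with RealTime-Glo MT reagent, settled 5 h at 37 C/5% CO2 before compound addition. Nonlytic NanoLuc luminescence from viable-cell prosubstrate reduction read repeatedly during 40 h treatment at 37 C.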
# [11] = A CellTox Green Cytotoxicity Assay to monitor cytotoxicity in HEK293 cells - 40 hour (AID 1224871); also: nearly all actives have a fitted effect of over 45% in size
# How it was run: as §3
# [12] = qHTS RealTime-Glo MT Cell Viability Assay in HepG2 cells - 8 hour (AID 1224873); also: nearly all actives have a fitted effect of over 55% in size
# How it was run: as §4
# [13] = qHTS RealTime-Glo MT Cell Viability Assay in HEK293 cells - 40 hour (AID 1224874); conditions: RealTime-Glo luminescence; max response: stronger effect = lower value; also: nearly all actives have a fitted effect of over 50% in size; also: potency is read from the fitted curve at half-maximal effect
# How it was run: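 Measured as luminescence from the same continuously cultured HEK293 wells at successive time points (0, 8, 16, 24, 32, 40 h) after compound addition. Reagent present from seeding; dosing at 5 h; incubation 37 C.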
# [14] = A CellTox Green Cytotoxicity Assay to monitor cytotoxicity in HEK293 cells - 24 hour (AID 1224875); also: nearly all actives have a fitted effect of over 45% in size
# How it was run: as §3
# [15] = A CellTox Green Cytotoxicity Assay to monitor cytotoxicity in HepG2 cells - 16 hour (AID 1224876); also: nearly all actives have a fitted effect of over 45% in size
# How it was run: (§5)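 Fluorescent DNA-binding dye, 600 HepG2 cells/well, 5 h preincubation then compound in DMSO; same plates read at 0–40 h, 37 C.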
# [16] = qHTS RealTime-Glo MT Cell Viability Assay in HepG2 cells - 32 hour (AID 1224877); also: nearly all actives have a fitted effect of over 55% in size
# How it was run: as §1
# [17] = A CellTox Green Cytotoxicity Assay to monitor cytotoxicity in HepG2 cells - 24 hour (AID 1224878); also: nearly all actives have a fitted effect of over 45% in size
# How it was run: as §5
# [18] = A CellTox Green Cytotoxicity Assay to monitor cytotoxicity in HepG2 cells - 40 hour (AID 1224879); also: nearly all actives have a fitted effect of over 40% in size
# How it was run: as §5
# [19] = qHTS assay to identify small molecule agonists of H2AX (AID 1224845; active = well fitted activation curve with a large enough effect in the signal ratio in the repeat runs, not every such curve was filed as active; the % refers to the signal ratio)
# How it was run: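 Wild-type CHO-K1 cells, plated overnight, exposed 3hr at 37C to 15 concentrations (0.76% DMSO final). Lysed, then HTRF anti-pH2AX (S139) cryptate and anti-H2AX-d2 antibodies, 24 hr room temperature; 665/620 nm emission read.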
# [20] = qHTS RealTime-Glo MT Cell Viability Assay in HEK293 cells - 16 hour (AID 1224872); also: nearly all actives have a fitted effect of over 50% in size; also: potency is read from the fitted curve at half-maximal effect
# How it was run: as §2
# Chain of Thyrotropin receptor (Homo sapiens) (P16473 whole entry, looked up): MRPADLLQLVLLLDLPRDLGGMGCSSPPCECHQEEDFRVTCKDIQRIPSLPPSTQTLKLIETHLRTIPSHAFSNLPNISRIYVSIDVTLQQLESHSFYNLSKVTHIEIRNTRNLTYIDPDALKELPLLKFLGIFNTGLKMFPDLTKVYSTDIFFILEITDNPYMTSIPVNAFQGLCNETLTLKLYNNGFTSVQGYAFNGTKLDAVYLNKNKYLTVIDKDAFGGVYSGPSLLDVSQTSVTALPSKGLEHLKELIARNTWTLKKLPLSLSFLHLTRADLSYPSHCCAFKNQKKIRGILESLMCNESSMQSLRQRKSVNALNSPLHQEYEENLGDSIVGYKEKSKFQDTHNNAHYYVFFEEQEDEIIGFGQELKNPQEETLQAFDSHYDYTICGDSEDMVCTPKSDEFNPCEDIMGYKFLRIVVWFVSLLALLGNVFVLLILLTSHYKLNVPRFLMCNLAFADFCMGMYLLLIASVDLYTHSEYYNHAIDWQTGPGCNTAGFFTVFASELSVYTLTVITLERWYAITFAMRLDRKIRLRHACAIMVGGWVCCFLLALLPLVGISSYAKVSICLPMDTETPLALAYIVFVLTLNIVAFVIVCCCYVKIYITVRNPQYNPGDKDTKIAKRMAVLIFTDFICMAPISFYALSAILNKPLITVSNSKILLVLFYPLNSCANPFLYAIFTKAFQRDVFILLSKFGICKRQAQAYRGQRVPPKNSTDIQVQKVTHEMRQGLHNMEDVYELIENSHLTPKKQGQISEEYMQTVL
smiles,measurement,setting,value
CCCC(=O)OCc1ccccc1,Potency,[1],inactive
same,Potency,[2],inactive
same,outcome,[3],inactive
same,Potency,[4],inactive
same,Potency,[5],inactive
same,"activity change, positive = activation",[6],0.0767%
same,outcome,[7],inactive
same,Potency,[8],inactive
same,Potency,[9],inactive
same,Potency,[10],inactive
same,Potency,[11],inactive
same,outcome,[12],inactive
same,max response,[13],5.95%
same,Potency,[14],inactive
same,Potency,[15],inactive
same,Potency,[16],inactive
same,Potency,[17],inactive
same,Potency,[18],inactive
CC(C)NC(=O)c1ccccc1N,Potency,[1],inactive
same,Potency,[2],inactive
same,Potency,[19],inactive
same,Potency,[4],inactive
same,outcome,[7],inactive
same,Potency,[8],inactive
same,Potency,[9],inactive
same,Potency,[10],inactive
same,Potency,[11],inactive
same,Potency,[20],inactive
same,outcome,[12],inactive
same,max response,[13],0.226%
same,Potency,[14],inactive
same,Potency,[15],inactive
same,Potency,[16],inactive
same,Potency,[17],inactive
same,Potency,[18],inactive
O=Cc1ccc(Cl)c([N+](=O)[O-])c1,Potency,[1],inactive
same,Potency,[2],inactive
same,outcome,[3],inactive
same,Potency,[4],inactive
same,Potency,[5],54.5 µM (active)
same,"activity change, positive = activation",[6],-38.6%
same,outcome,[7],inactive
same,Potency,[9],inactive
same,Potency,[10],inactive
same,Potency,[11],inactive
same,Potency,[20],inactive
same,outcome,[12],inactive
same,Potency,[14],inactive
same,Potency,[15],inactive
same,Potency,[16],inactive
same,Potency,[17],inactive
Clc1ccccc1-c1nc(-c2ccncc2)no1,Potency,[1],inactive
same,Potency,[2],inactive
same,Potency,[19],inactive
same,outcome,[7],inactive
same,Potency,[9],inactive
same,Potency,[10],inactive
same,Potency,[11],inactive
same,outcome,[12],inactive
same,Potency,[14],inactive
same,Potency,[15],inactive
same,Potency,[16],inactive
same,Potency,[17],inactive
CO[C@@H]1COCC[C@@H]1N[C@@H]1CC[C@@](C(=O)N2CCc3ncc(C(F)(F)F)cc3C2)(C(C)C)C1,Potency,[1],inactive
same,Potency,[2],inactive
same,outcome,[3],inactive
same,Potency,[4],inactive
same,outcome,[7],inactive
same,Potency,[8],15.4 µM (active)
same,Potency,[9],inactive
same,Potency,[10],inactive
same,Potency,[11],inactive
same,Potency,[20],17.3 µM (active)
same,outcome,[12],inactive
same,Potency,[13],17.3 µM (active)
same,Potency,[14],inactive
same,Potency,[15],inactive
same,Potency,[16],inactive
same,Potency,[17],inactive
same,Potency,[18],inactive
CCn1nc(Cc2ccccc2)cc1C1CCN(C[C@H]2C[C@H](N(C)[C@@H](C(=O)O)C(C)C)C[C@@H]2c2cccc(F)c2)CC1,Potency,[1],inactive
same,Potency,[2],inactive
same,Potency,[19],inactive
same,Potency,[4],inactive
same,"activity change, positive = activation",[6],-18.7%
same,outcome,[7],inactive
same,Potency,[9],inactive
same,Potency,[10],inactive
same,Potency,[11],inactive
same,outcome,[12],inactive
same,Potency,[14],inactive
same,Potency,[15],inactive
same,Potency,[16],inactive
same,Potency,[17],inactive
CCCCCCCCCCCCCCCCC(=O)O,Potency,[1],inactive
same,Potency,[2],inactive
same,Potency,[19],inactive
same,Potency,[4],inactive
same,outcome,[7],inactive
same,Potency,[9],inactive
same,Potency,[10],inactive
same,Potency,[11],inactive
same,outcome,[12],inactive
same,max response,[13],3.49%
same,Potency,[14],inactive
same,Potency,[15],inactive
same,Potency,[16],inactive
same,Potency,[17],inactive
same,Potency,[18],inactive
O=C(O)c1ccc(O)c(O)c1,Potency,[1],inactive
same,Potency,[2],inactive
same,outcome,[3],inactive
same,Potency,[4],inactive
same,outcome,[7],inactive
same,Potency,[8],inactive
same,Potency,[9],inactive
same,Potency,[10],inactive
same,Potency,[11],inactive
same,Potency,[20],inactive
same,outcome,[12],inactive
same,max response,[13],-5.14%
same,Potency,[14],inactive
same,Potency,[15],inactive
same,Potency,[16],inactive
same,Potency,[17],inactive
same,Potency,[18],inactive
CC(C)Cc1nccs1,Potency,[1],inactive
same,Potency,[2],inactive
same,Potency,[19],inactive
same,Potency,[4],inactive
same,outcome,[7],inactive
same,Potency,[8],inactive
same,Potency,[9],inactive
same,Potency,[10],inactive
same,Potency,[11],inactive
same,Potency,[20],inactive
same,outcome,[12],inactive
same,max response,[13],3.56%
same,Potency,[14],inactive
same,Potency,[15],inactive
same,Potency,[16],inactive
same,Potency,[17],inactive
same,Potency,[18],inactive
C=Cc1ccc(C=C)cc1,Potency,[1],inactive
same,Potency,[2],inactive
same,outcome,[3],inactive
same,Potency,[4],inactive
same,Potency,[5],inactive
same,"activity change, positive = activation",[6],3.76%
same,outcome,[7],inactive
same,Potency,[8],inactive
same,Potency,[9],inactive
same,Potency,[10],inactive
same,Potency,[11],inactive
same,Potency,[20],inactive
same,outcome,[12],inactive
same,max response,[13],11.4%
same,Potency,[14],inactive
same,Potency,[16],inactive
same,Potency,[17],inactive
same,Potency,[18],inactive
CC(CC(C#N)(c1ccccc1)C(C)C)N(C)C (stereo unspecified),Potency,[1],inactive
same,Potency,[2],inactive
same,outcome,[3],inactive
same,Potency,[4],inactive
same,Potency,[5],inactive
same,"activity change, positive = activation",[6],2.64% [at 42.5 µM]
same,outcome,[7],inactive
same,Potency,[8],inactive
same,Potency,[9],inactive
same,Potency,[10],inactive
same,Potency,[11],inactive
same,Potency,[20],inactive
same,outcome,[12],inactive
same,max response,[13],6.67%
same,Potency,[14],inactive
same,Potency,[15],inactive
same,Potency,[16],inactive
same,Potency,[17],inactive
same,Potency,[18],inactive
O=C(Cl)c1ccc(F)c(Cl)c1,Potency,[1],inactive
same,Potency,[2],inactive
same,outcome,[3],inactive
same,Potency,[4],inactive
same,Potency,[5],inactive
same,"activity change, positive = activation",[6],-7.97%
same,outcome,[7],inactive
same,Potency,[9],inactive
same,Potency,[10],inactive
same,Potency,[11],inactive
same,outcome,[12],inactive
same,max response,[13],35.2%
same,Potency,[14],inactive
same,Potency,[15],inactive
same,Potency,[16],inactive
same,Potency,[17],inactive
same,Potency,[18],inactive
C[C@@H](O)[C@H]1C(=O)N2C(C(=O)O)=C(S[C@@H]3CN[C@H](CNS(N)(=O)=O)C3)[C@H](C)[C@H]12,Potency,[1],inactive
same,Potency,[2],inactive
same,outcome,[3],inactive
same,Potency,[4],inactive
same,outcome,[7],inactive
same,Potency,[8],inactive
same,Potency,[9],inactive
same,Potency,[10],inactive
same,Potency,[11],inactive
same,Potency,[20],inactive
same,outcome,[12],inactive
same,max response,[13],2.56%
same,Potency,[14],inactive
same,Potency,[15],inactive
same,Potency,[16],inactive
same,Potency,[17],inactive
same,Potency,[18],inactive
O=C1CCCN1CCO,Potency,[1],inactive
same,Potency,[2],21.9 µM (active)
same,Potency,[19],inactive
same,Potency,[4],inactive
same,outcome,[7],inactive
same,Potency,[8],inactive
same,Potency,[9],inactive
same,Potency,[10],inactive
same,Potency,[11],inactive
same,outcome,[12],inactive
same,max response,[13],-23.9%
same,Potency,[14],inactive
same,Potency,[15],inactive
same,Potency,[16],inactive
same,Potency,[17],inactive
same,Potency,[18],inactive
Cc1ccc(NC=O)c(C)c1,Potency,[1],inactive
same,Potency,[2],inactive
same,Potency,[19],inactive
same,Potency,[4],inactive
same,outcome,[7],inactive
same,Potency,[8],inactive
same,Potency,[9],inactive
same,Potency,[11],inactive
same,Potency,[20],inactive
same,outcome,[12],inactive
same,max response,[13],4.39%
same,Potency,[14],inactive
same,Potency,[15],inactive
same,Potency,[16],inactive
same,Potency,[17],inactive
same,Potency,[18],inactive
